Wnt bcat act: Wnt/beta-catenin pathway activators, primary screen, cell-based, plate reader, single point. Wnt/beta-catenin reporter cell assay, activator. activation, % at 9.35 µM. 300,000 compounds, 1.2% hits. AID 743398, 2014; in the data active = activation above about 30%, passing the limit was not always enough; inconclusive = no clear call, values can overlap the other calls
MITF act: activators of MITF-driven TRPM1 promoter reporter, primary screen, cell-based, SK-MEL-5, luciferase, single point; SK-MEL-5 TRPM1-promoter luciferase, 24 h; % of positive control, neutral wells = 0; activation, % at 12.5 µM; 300,000 compounds, 0.75% hits; AID 588334, 2011;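 active = mean activation of at least 80% with every replicate also reaching 80%; inconclusive = mean reaches 80% but some replicate falls short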
HSF-1 act: HSF-1 activators, primary screen, NIH3T3-HGL cells, MG132 stress, luminescence, single point. NIH3T3-HGL HSF-1 luciferase reporter, 8 h; 100% = twice DMSO control signal. AID 504408, 2011. 300,000 compounds, 1.7% hits. activation, % at 9 µM;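 active = mean replicate activation of at least 50% with a set share of replicates each reaching 50%; inconclusive = only one of those two conditions met; inactive = mean below 50% and too few replicates reaching it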
HSF1 inh: HSF1 inhibitors in luciferase reporter cells, primary screen, cell-based, NIH3T3, luminescence | NIH3T3-HGL HSE-luciferase, MG132-induced, luminescence 8 h; stronger effect = lower value | activity change, negative = inhibition, % at 7.5 µM (by protocol) | 300,000 compounds, 0.77% hits | AID 2098, 2009;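 active = more than half of replicate wells show activity change below -50%, luminescence cut by over half; inconclusive = some wells, but at most half, below -50%; inactive = no replicate well below -50%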;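 also: luciferase reports HSF-1 transcriptional activity via heat shock element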
esBAF inh: Bmi1 luciferase reporter increase in mESCs, primary screen, esBAF inhibitor project, mouse ES cells, Bmi1 luciferase knock-in, single point. 24 h; 100% = twice the neutral-well signal. reporter increase, % at 12.5 µM. 350,000 compounds, 2% hits; in the data active = activation above about 40%; inconclusive = no clear call, values can overlap the other calls;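 also: a rise in the Bmi1 reporter signal indicates esBAF inhibition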
Hits are given with their value; i = inactive; ? = inconclusive; nt = no result shown. A selection: hits, their analogues and other compounds. The true share with any hit is near 3.9%.

SMILES	Wnt bcat act	MITF act	HSF-1 act	HSF1 inh	esBAF inh
O=S1(=O)C=C(Sc2nc3ccccc3s2)c2ccccc21	nt	nt	i	-87	nt
CCN1[C@@H]2c3ccc(-c4cccc(F)c4)c(=O)n3C[C@@H]2[C@@H](CO)[C@@H]1C(=O)N[C@H](C)c1ccccc1	nt	nt	nt	nt	i
Cc1ccccc1-c1nnc(-c2ccccc2C)o1	47	i	i	i	nt
Cc1cccc(/C(N)=N/OC(=O)COc2ccccc2Cl)c1	nt	i	nt	nt	nt
O=[N+]([O-])c1ccc(F)cc1OCc1nc(-c2cccs2)no1	i	?	66	i	nt
C[C@@H]1CN([C@@H](C)CO)C(=O)Cc2cc(NS(=O)(=O)c3ccccc3)ccc2O[C@@H]1CN(C)Cc1ccncc1	nt	nt	nt	nt	i
COc1ccc(/C=C/C(=O)Nc2ccccc2)cc1OC	i	90.2	i	i	nt
COC(=O)C1NN=C(C(=O)c2ccc(Cl)cc2)C1c1ccc(OC)cc1 (centres undefined)	i	i	54	i	nt
COC(=O)C[C@H]1C[C@H]2c3cc(NC(=O)c4cccnc4)ccc3O[C@H]2[C@@H](CO)O1	nt	nt	nt	nt	i
O=C(NCc1ccco1)c1ccc2ccccc2c1	nt	90	i	i	72
CCNC(=S)Nc1cc2oc3ccccc3c2cc1OC	i	i	i	i	45
CCc1cccc(NC(=O)CCc2c(C)nn(-c3ccc(N4CCCCC4)nn3)c2C)c1	i	i	i	i	i
O=C(OCC(=O)N1CCCC1)c1c(Cl)cccc1Cl	i	i	i	i	i
Cc1ccc(Nc2nc(N)nc(-c3oc4ccccc4c3C)n2)cc1	nt	i	i	i	nt
c1ccc(C2Nc3ccccc3Oc3ccccc32)cc1 (centres undefined)	nt	i	i	i	i
C[C@@H]1CN([C@@H](C)CO)C(=O)c2cc(N(C)C)ccc2O[C@@H](C)CCCCO[C@H]1CN(C)C(=O)Cc1ccccc1	nt	nt	nt	nt	i
COc1ccc(NC(=O)C2Cc3ccccc3C(=O)O2)cc1 (centres undefined)	i	i	i	-70.9	i
C[C@H](CO)N1C[C@H](C)[C@@H](CN(C)S(=O)(=O)c2ccc(F)cc2)OCCCC[C@H](C)Oc2ccc(NC(=O)NC3CCCCC3)cc2C1=O	nt	nt	nt	nt	i
Cc1ccnc(NC(=O)C2COc3ccccc3O2)c1 (centres undefined)	57.6	88.0	i	i	nt
Nc1nc(N)c(C=Nc2ccc(Br)cc2)c(Nc2ccc(Br)cc2)n1	i	i	67	i	i
COc1cccc(/C=C/c2ccncc2)c1OC	i	i	i	i	i
COc1ccc(Br)cc1-c1noc(-c2ccncc2)n1	i	nt	i	i	i
CC(=O)c1sc2nc(-c3cccs3)ccc2c1N	nt	nt	i	i	65
COc1cccc(C(=O)/C=C/Nc2cccc(O)c2)c1	i	i	i	i	i
O=C(/C=C\N1CCOCC1)c1ccc(Br)cc1	i	i	i	i	47
SMILES	Wnt bcat act	MITF act	HSF-1 act	HSF1 inh	esBAF inh
CC1=C(Sc2nc3ccccc3[nH]2)C(=O)NC(C)(C)C1	i	i	60	i	nt
CO[C@H](CN(C)C(=O)Nc1ccc(C(F)(F)F)cc1)[C@H](C)CN(Cc1ccccc1Cl)[C@@H](C)CO	nt	nt	nt	nt	i
CNC(=O)C[C@H]1CC[C@H]2[C@@H](COC[C@H](O)CN2C(=O)c2ccccn2)O1	nt	nt	nt	nt	i
CCCc1ccc(-c2cc(C(=O)NCCc3ccc(S(N)(=O)=O)cc3)c3ccccc3n2)cc1	nt	106	85	i	i
Cc1ccc(/C=C/C(=O)c2ccccc2O)cc1	i	i	i	i	nt
Cc1cnc(C(=O)OCC(=O)Nc2ccc(OCc3ccccc3)cc2)cn1	32.5	95.7	nt	nt	?
COC(=O)Cn1c(=NC(=O)c2ccc(Cl)s2)sc2cc(C)ccc21	nt	85	i	i	i
Cc1cc(C)c(C)c(OCC(=O)O/N=C(\N)c2ccccn2)c1	nt	i	i	i	i
Cc1cccc(NC(=S)N(CCN(C)C)C(C)c2cccnc2)c1 (centres undefined)	i	i	60	i	i
Cc1ccc(/C=N/c2sc3c(c2C#N)CCC3)s1	i	92.3	i	i	i
CN1CCN(/C=N/c2sc3c(c2C#N)CCCCC3)CC1	nt	i	i	i	80.5
COc1cc(C2SCCS2)cc(Br)c1Oc1ncccc1[N+](=O)[O-]	i	nt	i	i	nt
CC(=C/c1ccccc1)/C=N/NC(=O)c1cnccn1	i	nt	i	i	i
C[C@@H]1CN([C@@H](C)CO)C(=O)c2cc(NC(=O)Cn3cnnn3)ccc2O[C@H]1CN(C)Cc1ccc(Cl)c(Cl)c1	nt	nt	nt	nt	i
Cc1ccc(C(=O)N/N=C2\CCc3ccccc32)c(C)c1	i	i	i	i	nt
O=C(c1ccccc1)N1CC[C@H]2[C@H](CO)Nc3ccc(-c4ccccc4F)cc3[C@H]21	nt	nt	nt	nt	i
Cc1ccc(C(=O)CSc2nsc(C)c2C#N)cc1	nt	i	i	i	nt
Cc1ccc(C2=NCN(c3ccc(C(=O)O)cc3)C(=S)N2)cc1	nt	nt	i	i	nt
CCN(CC)S(=O)(=O)c1cc(NC(=O)Cn2ncc(Cl)c(Cl)c2=O)ccc1C	i	i	120.5	i	nt
Cc1ccc(OCc2ccc(C#N)cc2)c(C(=O)c2cc(C#N)c(=O)n(C3CC3)c2)c1	i	i	53	i	nt
Cc1ccc(OCC(=O)O/N=C(\N)c2ccncc2)c(C)c1	i	161	i	i	69
CCC(=O)Nc1cc2nn(-c3ccc(OC)cc3)nc2cc1C	nt	i	i	i	i
CCn1c(O)c(C2=c3ccccc3=NC2=O)c2cc(Br)ccc21	i	nt	209	i	nt
O=C(Nc1cccc(Cl)c1)c1csc([C@@H]2C[C@H](O)[C@@H](CO)O2)n1	i	nt	nt	nt	i
O=C([C@@H]1[C@@H](CO)[C@@H]2Cn3c(cccc3=O)[C@@H]2N1C(=O)CC1CC1)N1CCCCC1	nt	nt	nt	nt	i
CCOC(=O)Nc1ccc2c(c1)N(C(=O)CCN1CCOCC1)c1ccccc1S2=O (centres undefined)	i	nt	80	i	i
CCc1ccc(C(=O)NC2CCCCC2)s1	nt	96	54	i	i
O=C(COc1ncnc2cc(Cl)ccc12)c1ccc2c(c1)OCCO2	55	i	i	i	59
O=[N+]([O-])c1cc(-c2ccc(C(=S)N3CCOCC3)o2)ccc1Cl	i	i	i	i	i
Cc1c(C(=O)Nc2cccc(F)c2)cnn1-c1ccccc1	i	109	?	i	i

Source: PubChem BioAssay (Broad Institute)
